Pf_Dd2_inh: P. falciparum Dd2 growth inhibitors, primary screen, SYBR Green fluorescence, single dose replicates. 72 h; active compounds read low. activity change, % at 10 µM. 94,000 compounds, 2.3% hits. AID 1159554, 2015; in the data active means activity change below about -80%; inconclusive means no clear call, values can overlap the other calls
C_diff_HTS: C. difficile growth inhibitors, primary screen, HTS; Clostridium difficile clinical isolate growth, OD600, 24 h; active compounds read low; growth activity, negative = inhibition, % at 16 µg/mL (by protocol); 86,000 compounds, 0.25% hits;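 active means mean growth activity at or below -80% and every replicate also at or below -80%; inconclusive means mean at or below -80% but some replicate above -80%; inactive means mean growth activity above -80%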;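 further: 0% = DMSO wells and -100% = levofloxacin 16 µg/mL wells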
T_cruzi_growth-1: T. cruzi intracellular proliferation inhibitors, primary screen, cell-based, beta-gal Tulahuen parasites, NIH3T3 host, luminescence | AID 624255, 2012 | 77,000 compounds, 5.9% hits | T. cruzi beta-gal in NIH3T3, GalScreen luminescence, 90 h | inhibition, % at 8.34 µM;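 active means mean inhibition above about 93%, with at least 55% of replicates each passing it, limit read from the data, passing the limit was not always enough; inconclusive means only one of those two conditions holds; inactive means neither condition holds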
T_cruzi_growth-2: T. cruzi intracellular proliferation inhibitors, confirmation, cell-based, NIH3T3 host, beta-gal parasite, luminescence, cherry-pick | shares compounds with T_cruzi_growth-1 | T. cruzi beta-gal in NIH3T3, GalScreen luminescence, 90 h | inhibition, % at 8.35 µM | 5,600 compounds, 72% hits | AID 651739, 2012;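 active means mean replicate inhibition above about 95% and at least 55% of replicates individually reaching it, limit read from the data; inconclusive means only one of the two criteria is met; inactive means neither criterion is met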
T_cruzi_growth-3: inhibitors of intracellular T. cruzi replication, confirmation, NIH3T3 host cells, beta-gal parasites, cherry-pick, set 2 | shares compounds with T_cruzi_growth-1 | 5,600 compounds, 21% hits | T. cruzi beta-gal in NIH3T3, GalScreen luminescence, 90 h | inhibition, % at 2.09 µM;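 active means mean inhibition above about 95%, with at least 55% of replicates also reaching it, limit read from the data; inconclusive means meets just one of the two conditions; inactive means meets neither condition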;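 further: plate controls were neutral control median for no effect and positive control median for full effect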
3T3_cytotox: cytotoxicity in mouse NIH/3T3 fibroblasts, confirmation, cytotoxicity control for T. cruzi proliferation inhibitor project, cell-based, cherry-pick, single point | NIH/3T3 viability, CellTiter-Glo ATP luminescence, 90 h | cytotoxicity (signal decrease), % at 8.35 µM | AID 651742, 2012 | shares compounds with T_cruzi_growth-1 | 5,600 compounds, 14% hits;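 active means mean signal decrease across replicates above about 35% based on untreated-well scatter, with enough replicates individually passing, limit read from the data; inconclusive means no rule stated though some were filed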;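 further: 0% = median of neutral control wells and 100% = median of positive control wells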
3T3_cytotox_2: NIH/3T3 fibroblast cytotoxicity, confirmation, cytotoxicity control, cell-based, cherry-pick, single point, set 2 | inhibition, % at 24.9 µM | NIH/3T3 viability, CellTiter-Glo ATP luminescence, 90 h | shares compounds with T_cruzi_growth-1 | 5,600 compounds, 56% hits | AID 651744, 2012;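 active means mean loss of cell viability signal at or above a set limit, and enough replicates individually reaching it; inconclusive means meets only the mean limit or only the replicate share; inactive means meets neither condition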;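 further: 0% = median of neutral control wells and 100% = median of positive control wells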
* = called active by the depositor; ? = inconclusive; . = not tested or not shown; ! = repeats disagree. Only some compounds are listed: those with a hit (about 6.8% of all), similar ones and a draw of the others.

SMILES Pf_Dd2_inh C_diff_HTS T_cruzi_growth-1 T_cruzi_growth-2 T_cruzi_growth-3 3T3_cytotox 3T3_cytotox_2
C[C@H](CO)N1C[C@H](C)[C@H](CN(C)C(=O)Nc2cccc(C(F)(F)F)c2)OCc2ccccc2-c2ccccc2C1=O -31.6 1.9 74.4 . . . .
COCC(=O)N1CC2(CN(C(=O)NC(C)C)C2)c2c(n(C)c3cc(OC)ccc23)[C@@H]1CO 36.5 2.3 . . . . .
COc1cccc(NC(=O)N(C)C[C@@H]2Oc3cc(C#Cc4ccc(F)cc4)ccc3S(=O)(=O)N([C@@H](C)CO)C[C@@H]2C)c1 -86.2* 5.4 98.0* 101.6* 106.8* 45.1* 20.5
Cc1ccc(-c2ccc3c(c2)O[C@@H](CN(C)C(=O)Nc2ccc(F)cc2)[C@@H](C)CN([C@@H](C)CO)S3(=O)=O)cc1 -44.4 51.5 120.7* 97.1* 65.9 53.1* 80.9*
C[C@@H]1CN([C@@H](C)CO)S(=O)(=O)c2ccc(C#Cc3ccncc3)cc2O[C@@H]1CN(C)C(=O)Nc1ccc2c(c1)OCO2 -12.2 0.5 0.7 . . . .
C[C@@H]1CN([C@H](C)CO)C(=O)c2c(c3ccccc3n2C)-c2ccccc2CO[C@H]1CN(C)Cc1cccc2c1OCCCO2 -68.0 4.9 . . . . .
O=C(Nc1cc(F)ccc1F)N1CCCCN2[C@H](CO)[C@H](c3ccc(-c4ccccc4)cc3)[C@H]2C1 -71.3 48.2 40.5 . . . .
COc1ccc(NC(=O)Nc2ccc3c(c2)C(=O)N([C@@H](C)CO)C[C@H](C)[C@H](CN(C)Cc2ccc4c(c2)OCO4)OCCCC[C@@H](C)O3)cc1 -66.6 13.4 102.8* 103.1* 53.8 0.3 7.7
O=C(C1CC1)N1CCCCN2[C@@H](CO)[C@@H](c3ccc(C#CC4(O)CCCC4)cc3)[C@@H]2C1 26.0 -3.5 13.6 . . . .
COc1ccc2c3c(n(C)c2c1)[C@@H](CO)NCC31CCN(C(=O)Nc2ccc(F)cc2F)CC1 -70.2 -5.5 . . . . .
CCC(=O)N1CCCCN2[C@@H](CO)[C@@H](c3ccc(C#Cc4ccccc4)cc3)[C@@H]2C1 -7.5 7.9 105.6* 103.6* 82.2 24.3 103.9*
C[C@@H]1CN([C@@H](C)CO)C(=O)c2cc(NC(=O)CCCCCC(=O)Nc3ccccc3N)ccc2O[C@@H]1CN(C)C 16.9 3.1 . . . . .
CCC(=O)N1CCCCN2[C@H](CO)[C@H](c3ccc(C#Cc4ccccc4)cc3)[C@H]2C1 -26.5 2.4 108.1* 86.4 44.5 40.2* 105.9*
C[C@@H]1CCCCO[C@@H](CN(C)C(=O)Nc2ccc(F)cc2)[C@@H](C)CN([C@H](C)CO)C(=O)c2cc(NS(=O)(=O)c3ccc(F)cc3)ccc2O1 11.6 -2.8 44.3 . . . .
O=C(NCC[C@@H]1CC[C@@H](NC(=O)Nc2cc(F)ccc2F)[C@@H](CO)O1)Nc1ccc(F)cc1 . -3.9 . . . . .
C[C@@H]1CCCCO[C@H](CN(C)Cc2ccc(C(=O)O)cc2)[C@H](C)CN([C@@H](C)CO)C(=O)c2cc(NS(=O)(=O)c3cccs3)ccc2O1 19.8 -1.2 -5.7 . . . .
C[C@H]1CN([C@@H](C)CO)C(=O)c2cc(Br)cnc2O[C@H]1CN(C)S(=O)(=O)c1ccccc1 7.6 1.3 57.7 . . . .
COc1ccccc1NC(=O)N[C@@H]1CC[C@H](CCNS(=O)(=O)c2ccc(C)cc2)O[C@@H]1CO -0.5 -1.9 . . . . .
O=C(C[C@H]1C[C@@H]2c3cc(NC(=O)c4ccc5c(c4)OCO5)ccc3O[C@@H]2[C@@H](CO)O1)NCc1cc(F)ccc1F -17.4 . 52.3 . . . .
